In PubChem BioAssay (EPA / NIEHS) one finds outcome and AC50 data, which are given here for 6 compounds.

Read-out in experiment [1]: Interleukin-8 (IL8), CXCL8 (gene 3576)
Put plainly: BSK_CASM3C_IL8: BioMAP Diversity Plus: CASM3C Assay for Interleukin-8 (IL8) Biomarker Activity (AID 2283042).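 Further: IL-8 protein level quantified by ELISA.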 Particulars: primary human coronary artery smooth muscle cells; actives raise or lower the signal.

Read-out in experiment [2]: Human Leukocyte Antigen - DR isotype (HLADR), HLA-DRA (gene 3122)
Nature of the experiment: BSK_CASM3C_HLADR: BioMAP Diversity Plus: CASM3C Assay for Human Leukocyte Antigen - DR isotype (HLADR) Biomarker Activity (AID 2283043).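 Further: cell-surface HLA-DR protein level quantified by ELISA.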 The note with it: primary human coronary artery smooth muscle cells; actives raise or lower the signal.

Read-out in experiment [3]: Macrophage colony-stimulating factor (MCSF), CSF1 (gene 1435)
Nature of the experiment: BSK_CASM3C_MCSF: BioMAP Diversity Plus: CASM3C Assay for Macrophage colony-stimulating factor (MCSF) Biomarker Activity (AID 2283044).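 Further: M-CSF protein amount quantified by ELISA after 24 h exposure.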 The note with it: primary human coronary artery smooth muscle cells; actives raise or lower the signal.

Read-out in experiment [4]: Low-density lipoprotein receptor (LDLR), LDLR (gene 3949)
Put plainly: BSK_CASM3C_LDLR: BioMAP Diversity Plus: CASM3C Assay for Low-density lipoprotein receptor (LDLR) Biomarker Activity (AID 2283045).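 Further: LDLR protein level on the cell surface quantified by ELISA.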 The note with it: primary human coronary artery smooth muscle cells; actives raise or lower the signal.

Read-out in experiment [5]: Monocyte Chemoattractant Protein-1 (MCP1), CCL2 (gene 6347)
Put plainly: BSK_CASM3C_MCP1: BioMAP Diversity Plus: CASM3C Assay for Monocyte Chemoattractant Protein-1 (MCP1) Biomarker Activity (AID 2283046).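 Further: MCP-1 level quantified by ELISA 24 h after dosing.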 The note with it: primary human coronary artery smooth muscle cells; actives raise or lower the signal.

The nature of experiment [6]: BSK_CASM3C_Proliferation: Cell Proliferation Assessment in the BioMAP Diversity Plus: CASM3C Assay (AID 2283047).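 Further: sulforhodamine B total protein stain as relative cell number at 560 nm; sub-confluent cells exposed 48 h before staining; fitted both ways against DMSO so gain or loss of cell number.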 Particulars: primary human coronary artery smooth muscle cells.
Read-out in experiment [7]: Monokine induced gamma interferon (MIG), CXCL9 (gene 4283)
Nature of the experiment: BSK_CASM3C_MIG: BioMAP Diversity Plus: CASM3C Assay for Monokine induced gamma interferon (MIG) Biomarker Activity (AID 2283048).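 Further: MIG protein level measured by ELISA.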 Particulars: primary human coronary artery smooth muscle cells; actives raise or lower the signal.

Read-out in experiment [8]: serum amyloid A (SAA), SAA1 (gene 6288)
Put plainly: BSK_CASM3C_SAA: BioMAP Diversity Plus: CASM3C Assay for serum amyloid A (SAA) Biomarker Activity (AID 2283049).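 Further: SAA protein level quantified by ELISA.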 The note with it: primary human coronary artery smooth muscle cells; actives raise or lower the signal.

A short description of experiment [9]: BSK_CASM3C_SRB: Viability Assessment in the BioMAP Diversity Plus: CASM3C Assay (AID 2283050).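 Further: total protein by SRB staining as cytotoxicity measure in parallel cultures; cells exposed to compound for 24 h.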 Particulars: primary human coronary artery smooth muscle cells.
Read-out in experiment [10]: Thrombomodulin, THBD (gene 7056)
Nature of the experiment: BSK_CASM3C_Thrombomodulin: BioMAP Diversity Plus: CASM3C Assay for Thrombomodulin Biomarker Activity (AID 2283051).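 Further: thrombomodulin protein level measured by ELISA 24 h after dosing.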 The note with it: primary human coronary artery smooth muscle cells; actives raise or lower the signal.

Read-out in experiment [11]: Tissue Factor, F3 (gene 2152)
Nature of the experiment: BSK_CASM3C_TissueFactor: BioMAP Diversity Plus: CASM3C Assay for Tissue Factor Biomarker Activity (AID 2283052).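 Further: cell surface tissue factor protein level read by ELISA.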 Particulars: primary human coronary artery smooth muscle cells; actives raise or lower the signal.

Read-out in experiment [12]: Interferon-gamma inducible Protein 10 (IP10), CXCL10 (gene 3627)
Put plainly: BSK_hDFCGF_IP10: BioMAP Diversity Plus: hDFCGF Assay for Interferon-gamma inducible Protein 10 (IP10) Biomarker Activity (AID 2283053). Particulars: primary human foreskin fibroblasts; actives raise or lower the signal. In a few lines: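 ELISA read-out of IP-10 (CXCL10) from primary human skin fibroblasts, 24 h after compound addition. Gain or loss of signal versus DMSO baseline, bidirectional curve fitting.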

Read-out in experiment [13]: Urokinase-type plasminogen activator receptor (uPAR), PLAUR (gene 5329)
Nature of the experiment: BSK_CASM3C_uPAR: BioMAP Diversity Plus: CASM3C Assay for Urokinase-type plasminogen activator receptor (uPAR) Biomarker Activity (AID 2283054).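 Further: cell-surface uPAR protein level quantified by ELISA.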 Particulars: primary human coronary artery smooth muscle cells; actives raise or lower the signal.

Read-out in experiment [14]: Vascular cell adhesion molecule 1 (VCAM1), VCAM1 (gene 7412)
Nature of the experiment: BSK_CASM3C_VCAM1: BioMAP Diversity Plus: CASM3C Assay for Vascular cell adhesion molecule 1 (VCAM1) Biomarker Activity (AID 2283055).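 Further: VCAM-1 protein level quantified by ELISA on the cells.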 The note with it: primary human coronary artery smooth muscle cells; actives raise or lower the signal.

Read-out in experiment [15]: Collagen III, COL3A1 (gene 1281)
Put plainly: BSK_hDFCGF_CollagenIII: BioMAP Diversity Plus: hDFCGF Assay for Collagen III Biomarker Activity (AID 2283056). Particulars: primary human foreskin fibroblasts; actives raise or lower the signal. In a few lines:
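Human foreskin primary fibroblasts were exposed to test chemicals for 24 h, after which collagen III was quantified by ELISA. Activity was fitted bidirectionally against DMSO as negative control and baseline.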

Read-out in experiment [16]: Epidermal growth factor receptor (EGFR), EGFR (gene 1956)
Nature of the experiment: BSK_hDFCGF_EGFR: BioMAP Diversity Plus: hDFCGF Assay for Epidermal growth factor receptor (EGFR) Biomarker Activity (AID 2283057). Particulars: primary human foreskin fibroblasts; actives raise or lower the signal. The method in brief: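 ELISA readout of EGFR on human dermal fibroblasts (primary foreskin cells), 24 h post-dosing; bidirectional curve fit vs DMSO baseline, gain or loss of signal scored.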

Read-out in experiment [17]: Interleukin-8 (IL8), CXCL8 (gene 3576)
Put plainly: BSK_hDFCGF_IL8: BioMAP Diversity Plus: hDFCGF Assay for Interleukin-8 (IL8) Biomarker Activity (AID 2283058). The note with it: primary human foreskin fibroblasts; actives raise or lower the signal. The method in brief: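 hDFCGF human dermal fibroblasts; 24 h chemical exposure; IL-8 by ELISA; bidirectional curve fit vs DMSO baseline; gain or loss of signal scored.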

The nature of experiment [18]: BSK_hDFCGF_Proliferation: Cell Proliferation Assessment in the BioMAP Diversity Plus: hDFCGF Assay (AID 2283059).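 Further: curves fitted for both rise and fall of signal versus DMSO baseline.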 Particulars: primary human foreskin fibroblasts. In a few lines: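 Steps: dose primary human dermal fibroblasts (foreskin); […] fix in 10% TCA; stain with 0.1% SRB; read 560 nm; fit gain or loss of signal against DMSO.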
Read-out in experiment [19]: Macrophage colony-stimulating factor (MCSF), CSF1 (gene 1435)
Put plainly: BSK_hDFCGF_MCSF: BioMAP Diversity Plus: hDFCGF Assay for Macrophage colony-stimulating factor (MCSF) Biomarker Activity (AID 2283060). Particulars: primary human foreskin fibroblasts; actives raise or lower the signal. In a few lines: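 Human foreskin primary fibroblasts were treated with test chemical for 24 h, and M-CSF was then measured by ELISA. Data were fitted bidirectionally against DMSO as the negative control and activity baseline.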

The nature of experiment [20]: BSK_hDFCGF_SRB: Viability Assessment in the BioMAP Diversity Plus: hDFCGF Assay (AID 2283061).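 Further: cells exposed to compound for 24 h before the read.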 Particulars: primary human foreskin fibroblasts. In a few lines:
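Human foreskin primary fibroblasts were treated with compound and assessed 24 h after dosing. Total protein was measured by sulforhodamine B staining (0.1% SRB after 10% TCA fixation, 560 nm read) as a cytotoxicity marker, with bidirectional fitting against DMSO baseline.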

Broadly, the AC50 is the concentration at which the activity in the assay is half-maximal.

Structures are written as SMILES. Active and inactive are the calls of the source. How the source made its calls: active means hit-call score of the fitted dose curve at least 0.9, where 1 is the maximum; inactive means score below 0.9.

Take `Cc1occc1C(=O)Nc1ccc(C(=O)N2CCC(F)(F)/C(=C\C(=O)N3CCC(N4CCCCC4)CC3)c3ccccc32)cc1`: the outcome in experiment [1], in [2], in [3], in experiment [5], in [6] and in experiment [7] was inactive. The outcome in experiment [8], in [9], in experiment [10], in experiment [11], in experiment [12] and in experiment [13] was inactive. Besides, the outcome in [14], in experiment [15], in experiment [16], in experiment [17], in [18] and in experiment [19] was inactive. The outcome in [20] was inactive. Besides, the AC50 in [4] is 10.8 µM (active).

On to `CCCCOC(=O)c1ccc(O)cc1`, for which the outcome in [1], in [2], in [3], in experiment [4], in [5] and in experiment [6] was inactive. Moreover, the outcome in experiment [7], in experiment [8], in experiment [9], in experiment [10], in experiment [11] and in experiment [12] was inactive. The outcome in [13], in experiment [14], in [15], in [16], in [17] and in experiment [19] was inactive. The result in [20] was inactive. The AC50 in [18] was 20 µM (active).

Consider `Clc1cc(Cl)c2c(c1)N=C1CCCCCN1C2`, for which the result in [1], in experiment [2], in experiment [3], in experiment [4], in [5] and in experiment [6] was inactive. The outcome in experiment [7], in [8], in experiment [9], in [10], in experiment [11] and in [12] was inactive. For the same compound, the outcome in [13], in experiment [14], in experiment [15], in experiment [16], in experiment [17] and in experiment [18] was inactive. Further, the result in [19] and in [20] was inactive.

Consider `Clc1ccccc1C(c1ccccc1)(c1ccccc1)n1ccnc1`, for which the AC50 in experiment [1] is 36.6 µM (active); in [2], 28 µM (active); in experiment [3], 32.6 µM (active); in [4] it was 36.9 µM (active); in experiment [5], 34.4 µM (active); in [6], 22.5 µM (active). Further, the concentration at half-maximal activity (AC50) was 39.2 µM (active) in [7]; 27.1 µM (active) in experiment [8]; 29.1 µM (active) in experiment [9]; 4.88 µM (active) in [10]; 20 µM (active) in [11]; 9.81 µM (active) in experiment [12]. Also, the AC50 is 28.4 µM (active) in experiment [13]; 31.9 µM (active) in experiment [14]; 5.5 µM (active) in [15]; 9.77 µM (active) in experiment [17]; 5.53 µM (active) in experiment [18]; 5.68 µM (active) in [19]. In addition, in [20], the concentration at half-maximal activity (AC50) was 9.78 µM (active). In addition, the result in experiment [16] was inactive.

For the compound `CC[C@@H]1C[C@H](N(Cc2cc(C(F)(F)F)cc(C(F)(F)F)c2)C(C)=O)c2cc(C(F)(F)F)ccc2N1C(=O)OC(C)C`, the result in experiment [1], in experiment [2], in [3], in [5], in experiment [7] and in [8] was inactive. The outcome in [9], in [10], in experiment [11], in experiment [13], in [14] and in experiment [15] was inactive. Besides, the outcome in [16], in experiment [17], in experiment [18], in experiment [19] and in [20] was inactive. Also, the AC50 is 1.22 µM (active) in [4], 1.37 µM (active) in [6] and 1.22 µM (active) in [12].

Regarding `CCCCCCCCOc1ccc(C(=O)c2ccccc2)c(O)c1`, the outcome in experiment [1], in [2], in experiment [3], in experiment [4], in experiment [5] and in [6] was inactive. The result in experiment [7], in experiment [8], in experiment [9], in [10], in experiment [11] and in experiment [12] was inactive. The outcome in experiment [13], in experiment [14], in experiment [15], in experiment [16], in experiment [17] and in experiment [19] was inactive. In addition, the result in [20] was inactive. The concentration at half-maximal activity (AC50) in experiment [18] is 20 µM (active).
